Test results: PubChem BioAssay (NCATS)
Where “and” joins values, the source holds several entries; their conditions need not be identical. Equal entries are not always repeated. Records with an inconclusive call do not appear. Calls of active or inactive are those of the source. Unless noted, the call rests on the fitted dose curve; in most records, active means well fitted curve in the direction sought with a large enough effect; inconclusive means small, poorly fitted or top-dose-only effect, or another doubt; inactive means no such curve, though single readings can be large; an effect the other way counts as inactive or inconclusive.

Legend:
[1] = qHTS Assay for Identifying Gametocytocidal Compounds (AID 743244);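 further: on the % scale 0 is the no-effect control and ±100 the full control effect; actives lower the fluorescent signal which means gametocytes are killed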; details: P. falciparum 3D7 stage III-V gametocytes, alamarBlue, 72 h; max response: active compounds read low
Outline: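 Compounds are pinned into medium, gametocytes (stage III–V, 3D7, 20,000 cells/well) added, and plates held 72 h at 37 °C in 5% CO2. AlamarBlue follows for 24 h before fluorescence reading.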

[2] = qHTS assay for measurement of the activity of small molecule inhibitors on Zika virus induced Caspase-3 activity in human iPSC derived neural progenitor cells (hNPCs) (AID 1224857); further: % of control where 0% means no effect; nearly all actives have a fitted effect of over 65% in size
Outline: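 Pretreat hNPCs with compound 1 h; infect ZIKV 2 FFU/cell; 6 h 37 C, 5% CO2; Caspase-Glo 3/7, 30 min RT; luminescence; normalize to no-virus and virus-only wells.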

[3] = qHTS assay for measurement of the activity of small molecule inhibitors on Zika virus induced Caspase-3 activity in human astrocytoma cells (AID 1224859);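 further: plate controls were ZIKV-infected untreated cells for no effect and uninfected cells for full effect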
Outline: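 Human SNB-19 astrocytoma cells in RPMI 1640 with 10% FBS receive compound one hour ahead of Zika virus at 2 FFU/cell. After 6 h infection, caspase-3/7 activity is detected by Caspase-Glo luminescence.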

[4] = P-glycoprotein substrates identified in KB-8-5-11 adenocarcinoma cell line, qHTS therapeutic library screen (AID 1346987); further: nearly all actives have a fitted effect of over 65% in size; further: potency means the concentration at half of the fitted maximal effect
Outline: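 Human cervical adenocarcinoma KB-8-5-11 cells, selected in colchicine to over-express P-gp and assayed without it, were exposed for 72 h to titrated compounds. An ATP-based luminescent viability signal gave AC50.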

[5] = Natriuretic polypeptide receptor (hNpr1) antagonism - Pilot counterscreen GloSensor control cell line (AID 1347045; calls by dose curve; further: series mostly up to about 38 µM; on the % scale 0 is the no-effect control and ±100 the full control effect)
Outline: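 The SNP-driven cGMP luminescence signal (50 uM, 20 min, room temperature) was measured in GloSensor HEK293 control cells. Compounds were tested as a LOPAC titration series and preincubated for 30-50 min.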

[6] = molecular target: Atrial natriuretic peptide receptor 1 (Homo sapiens) (UniProt P16066); assay: Natriuretic polypeptide receptor (hNpr1) antagonism - Pilot screen (AID 1347049; calls by dose curve;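 further: agonist-evoked cGMP luminescence read 20 min after hNppA addition; series mostly up to about 58 µM; on the % scale 0 is the no-effect control and ±100 the full control effect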)
Chain of Atrial natriuretic peptide receptor 1 (Homo sapiens) (P16066 whole entry, looked up): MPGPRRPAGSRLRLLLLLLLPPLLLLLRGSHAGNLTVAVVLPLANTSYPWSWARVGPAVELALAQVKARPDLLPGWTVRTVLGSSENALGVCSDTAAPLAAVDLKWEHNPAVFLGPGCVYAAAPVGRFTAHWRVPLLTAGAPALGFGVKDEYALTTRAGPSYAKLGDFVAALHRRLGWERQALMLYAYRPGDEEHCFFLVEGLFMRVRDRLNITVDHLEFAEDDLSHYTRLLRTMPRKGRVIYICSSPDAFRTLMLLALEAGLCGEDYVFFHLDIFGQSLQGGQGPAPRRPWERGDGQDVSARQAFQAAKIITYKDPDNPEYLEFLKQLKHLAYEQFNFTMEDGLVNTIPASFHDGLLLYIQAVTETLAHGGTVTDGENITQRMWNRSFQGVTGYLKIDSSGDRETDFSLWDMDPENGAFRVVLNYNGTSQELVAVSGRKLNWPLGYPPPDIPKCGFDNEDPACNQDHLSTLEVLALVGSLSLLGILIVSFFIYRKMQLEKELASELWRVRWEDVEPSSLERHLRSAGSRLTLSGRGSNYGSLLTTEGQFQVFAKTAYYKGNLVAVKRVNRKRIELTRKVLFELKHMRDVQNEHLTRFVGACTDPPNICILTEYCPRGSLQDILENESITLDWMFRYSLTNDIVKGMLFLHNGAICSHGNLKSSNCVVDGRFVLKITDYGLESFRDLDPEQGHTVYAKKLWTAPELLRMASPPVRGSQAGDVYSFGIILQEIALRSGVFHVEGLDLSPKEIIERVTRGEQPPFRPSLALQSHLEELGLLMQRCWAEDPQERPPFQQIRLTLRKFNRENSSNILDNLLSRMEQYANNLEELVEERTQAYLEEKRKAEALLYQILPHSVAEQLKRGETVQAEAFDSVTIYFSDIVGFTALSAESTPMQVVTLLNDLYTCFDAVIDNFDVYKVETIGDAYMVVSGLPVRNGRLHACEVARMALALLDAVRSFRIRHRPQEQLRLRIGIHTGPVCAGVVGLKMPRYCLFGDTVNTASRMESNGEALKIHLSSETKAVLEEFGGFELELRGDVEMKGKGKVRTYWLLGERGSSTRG
Outline: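 cGMP-sensor HEK293/hNpr1 cells, 1500/well, plated overnight at 37C. 2% GloSensor reagent, 2 h RT. Compound (23 nL pin transfer) 30 min RT, baseline luminescence pre-read. 0.1 nM hNppA, 20 min RT, post-read.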

[7] = NS1 protein of Zika virus - qHTS assay to identify small molecule inhibitors in human HEK 293 cells (AID 1347053);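 further: series mostly up to about 46 µM; plate controls were infected untreated cells for no effect and uninfected cells for full effect; nearly all actives have a fitted effect of over 55% in size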
Outline: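 In this cell-based screen, HEK 293 cultures received compound for one hour before Zika MR766 at MOI = 0.5. NS1 was quantified 24 hours later by TR-FRET, normalized to virus-free wells and infected wells.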

[8] = molecular target: T1, Tyrosine-protein phosphatase non-receptor type substrate 1 (Homo sapiens) + Leukocyte surface antigen CD47 (Homo sapiens) (UniProt P78324+Q08722); assay: CD47-SIRPalpha protein protein interaction - HTRF assay qHTS validation (AID 1347058; active means well fitted curve in the direction sought with a large enough effect in the signal ratio, not every such curve was filed as active; the % refers to the signal ratio; further: series mostly up to about 38 µM; 0% is about no effect)
T1 sequence (P78324 whole entry, looked up, the tested form may be a part): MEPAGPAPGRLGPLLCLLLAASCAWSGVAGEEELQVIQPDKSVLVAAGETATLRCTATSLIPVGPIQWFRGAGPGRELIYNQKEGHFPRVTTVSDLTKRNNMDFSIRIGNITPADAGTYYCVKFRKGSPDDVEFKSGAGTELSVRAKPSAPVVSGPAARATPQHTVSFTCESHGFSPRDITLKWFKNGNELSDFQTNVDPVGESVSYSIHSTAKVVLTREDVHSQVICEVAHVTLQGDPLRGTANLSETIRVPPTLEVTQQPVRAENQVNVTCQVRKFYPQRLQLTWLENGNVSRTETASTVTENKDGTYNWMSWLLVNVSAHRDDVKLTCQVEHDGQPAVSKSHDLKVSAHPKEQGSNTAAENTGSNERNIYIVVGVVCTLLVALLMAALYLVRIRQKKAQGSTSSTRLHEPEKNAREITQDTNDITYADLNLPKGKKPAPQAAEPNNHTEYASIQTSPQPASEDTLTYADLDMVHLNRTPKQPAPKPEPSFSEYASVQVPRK
T1 sequence (Q08722 whole entry, looked up, the tested form may be a part): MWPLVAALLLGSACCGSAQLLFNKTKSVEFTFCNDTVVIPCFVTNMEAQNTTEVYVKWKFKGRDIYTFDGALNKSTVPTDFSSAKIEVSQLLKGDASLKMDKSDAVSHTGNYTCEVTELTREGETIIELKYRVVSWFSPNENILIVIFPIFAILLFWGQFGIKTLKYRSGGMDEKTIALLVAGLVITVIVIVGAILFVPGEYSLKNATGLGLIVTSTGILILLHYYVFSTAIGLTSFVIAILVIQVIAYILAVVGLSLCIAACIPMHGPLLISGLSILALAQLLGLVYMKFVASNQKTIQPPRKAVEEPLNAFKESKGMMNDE
Outline: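 Soluble extracellular domains (6His-CD47, Avi-tag-biotinylated SIRPalpha) in PBS pH 7.4 with 0.05% IGEPAL CA-630. Compounds were preincubated 30 min at RT with CD47 and anti-His-Eu, then SIRPalpha and SAV-XL665 were added. TR-FRET 665/615 ratio.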

[9] = molecular target: T1, Tyrosine-protein phosphatase non-receptor type substrate 1 (Homo sapiens) + Leukocyte surface antigen CD47 (Homo sapiens); assay: CD47-SIRPalpha protein protein interaction - Alpha assay qHTS validation (AID 1347059);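 further: bead proximity luminescence from CD47 binding SIRPalpha after compound preincubation with SIRPalpha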; further: potency means the concentration at half of the fitted maximal effect
Outline: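 SIRPalpha-biotin 25 nM + cpd, 30 min RT, dark; add CD47-His 12.5 nM, 30 min; add Ni-NTA/SAV beads 10 ug/mL, 30 min; AlphaScreen. Buffer PBS pH 7.4 + 0.05% IGEPAL CA-630. Non-biotinylated SIRPalpha as control inhibitor.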

[10] = molecular target: Parathyroid hormone/parathyroid hormone-related peptide receptor (Homo sapiens) (UniProt Q03431); assay: qHTS for PTHR1 Agonists: Optimization Screen against the NCGC LOPAC library (AID 1347079);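 further: GloSensor cAMP luminescence in HEK-293 GP2 cells expressing human PTHR1 with IBMX; 0% is about no effect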
Chain of Parathyroid hormone/parathyroid hormone-related peptide receptor (Homo sapiens) (Q03431 whole entry, looked up): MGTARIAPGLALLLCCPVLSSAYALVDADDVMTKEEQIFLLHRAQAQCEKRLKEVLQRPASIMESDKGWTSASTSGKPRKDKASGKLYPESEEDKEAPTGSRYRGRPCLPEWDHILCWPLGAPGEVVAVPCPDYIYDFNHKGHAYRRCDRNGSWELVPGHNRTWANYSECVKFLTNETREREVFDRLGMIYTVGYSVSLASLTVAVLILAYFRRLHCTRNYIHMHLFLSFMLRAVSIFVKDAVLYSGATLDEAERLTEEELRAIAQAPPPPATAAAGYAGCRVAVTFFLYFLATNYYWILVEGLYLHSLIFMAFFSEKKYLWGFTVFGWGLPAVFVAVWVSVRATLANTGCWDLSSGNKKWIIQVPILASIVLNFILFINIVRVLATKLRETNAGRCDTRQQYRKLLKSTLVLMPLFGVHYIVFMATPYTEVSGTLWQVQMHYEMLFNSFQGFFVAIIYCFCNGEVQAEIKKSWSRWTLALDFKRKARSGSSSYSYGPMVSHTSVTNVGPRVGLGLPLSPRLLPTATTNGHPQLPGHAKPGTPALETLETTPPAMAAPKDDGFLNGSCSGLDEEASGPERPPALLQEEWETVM
Outline: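 Signal increase flags agonism. GP2 cells, derived from HEK-293, express human PTHR1 and a GloSensor cAMP construct.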

[11] = qHTS of pediatric cancer cell lines to identify multiple opportunities for drug repurposing: Primary screen for TC32 cells (AID 1347089); further: nearly all actives have a fitted effect of over 60% in size; further: potency means the concentration at half of the fitted maximal effect
Outline: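 qHTS, TC32, 48 h drug treatment, CellTiter-Glo luminescence as a proxy for metabolically active cells; primary top concentration 46 µM (MIPE 11-pt, NPC 8-pt); confirmatory 11-pt.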

[12] = molecular target: T1, Tyrosine-protein phosphatase non-receptor type substrate 1 (Homo sapiens) + Leukocyte surface antigen CD47 (Homo sapiens); assay: CD47-SIRPalpha protein protein interaction - LANCE assay qHTS validation (AID 1347057; active means well fitted curve in the direction sought with a large enough effect in the signal ratio, with a control signal flat, not every such curve was filed as active; the % refers to the signal ratio; further: series mostly up to about 38 µM; 0% is about no effect)
Outline: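 Inhibition of soluble CD47/SIRPalpha ectodomain association by titrated compounds, measured as 665/615 nm time-resolved FRET ratio after sequential 30 min room-temperature incubations.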

N[C@@H](Cn1ccc(=O)c(O)c1)C(=O)O
active: Potency [9] 0.0585 µM
inactive: max response [1] 9.87% | Potency [2] | outcome [3] | outcome [4] inactive [at 5.11 µM] | Potency [5] | Potency [6] | Potency [7] | outcome [8] | outcome [10]

CC(C(O)c1ccccc1)N(C)CCOC(c1ccccc1)c1ccccc1 (configuration not stated)
active: Potency [4] 14.6 µM
inactive: Potency [2] | outcome [3] | Potency [7] | Potency [11]

Cc1c(C)c2c(c(C)c1OC(=O)CCC(=O)OCCO)CC[C@@](C)(CCC[C@H](C)CCC[C@H](C)CCCC(C)C)O2
inactive: Potency [2] | outcome [3] | Potency [4] | Potency [7]

O=C(O)c1ccccc1S
inactive: Potency [2] | outcome [3] | Potency [4] | Potency [7] | Potency [11]

CN1C(CSCC(F)(F)F)Nc2cc(Cl)c(S(N)(=O)=O)cc2S1(=O)=O (configuration not stated)
inactive: max response [1] 2.14% | Potency [2] | outcome [3] | Potency [4] | Potency [7] | Potency [11]

CC1(C)S[C@@H]2[C@H](NC(=O)C(c3ccccc3)S(=O)(=O)O)C(=O)N2[C@H]1C(=O)O (some centres not stated)
inactive: max response [1] -17.7% | Potency [2] | outcome [3] | Potency [4] | Potency [7] | Potency [11]

NC(=O)C1(N2CCCCC2)CCN(CCCN2c3ccccc3CCc3ccc(Cl)cc32)CC1
inactive: Potency [2] | outcome [3]

CC[N+](CC)(CC)CCOC(=O)C(C1CCCC1)C1CCCC1
inactive: Potency [2] | outcome [3] | Potency [4] | Potency [7] | Potency [11]

CCOc1ccc(NS(=O)(=O)c2ccc(N)cc2)nn1
inactive: Potency [2] | outcome [3] | Potency [4] | Potency [7] | Potency [11]

CC(C)=CCNc1ncnc2c1ncn2[C@@H]1O[C@H](CO)[C@@H](O)[C@H]1O
inactive: Potency [2] | outcome [3] | Potency [7]
active: Potency [4] 5.8 µM | Potency [11] 5.92 µM

O=C1NC(c2cccc([N+](=O)[O-])c2)=CCN1c1ccccc1O
inactive: max response [1] 21.2% | Potency [2] | outcome [3] | Potency [4] | Potency [5] | Potency [6] | Potency [7] | outcome [12] | Potency [9] | outcome [10]

CN1[C@@H]2CC[C@H]1CC(NC(=O)n1c(=O)[nH]c3ccccc31)C2 (some centres not stated)
inactive: Potency [2] | outcome [3] | Potency [4] | Potency [7] | Potency [11]

Cn1cnc2c(NCc3ccccc3)nc(NCCO)nc21
inactive: max response [1] 11.6% | Potency [2] | outcome [3] | Potency [4] | Potency [5] | Potency [6] | Potency [7] | outcome [12] | Potency [9] | outcome [10]

NC(N)=NCCCCN=C(N)N
inactive: max response [1] 2.24% and 15.3% | Potency [2] | outcome [3] | Potency [4] | Potency [5] | Potency [6] | Potency [7] | outcome [12] | outcome [8] | Potency [9] | outcome [10]

COc1cc(C(=O)NC2CCCNC2)cc(OC)c1OC (configuration not stated)
inactive: max response [1] -0.328% | Potency [2] | outcome [3] | Potency [4] | Potency [7] | Potency [11]

C[N+](C)(CCOc1ccccc1)Cc1cccs1
inactive: Potency [2] | outcome [3] | Potency [4] | Potency [7] | Potency [11]

CO/N=C(/C(=O)N[C@@H]1C(=O)N2C(C(=O)OCOC(=O)C(C)(C)C)=C(C)CS[C@H]12)c1csc(N)n1
inactive: max response [1] -0.603% | Potency [2] | outcome [3] | Potency [4] | Potency [7] | Potency [11]

C=CC[N+]1([C@H]2C[C@H]3[C@@H]4CC[C@H]5C[C@H](OC(C)=O)[C@@H](N6CCCCC6)C[C@]5(C)[C@H]4CC[C@]3(C)[C@H]2OC(=O)CC)CCCCC1
inactive: Potency [2] | outcome [3] | Potency [4] | Potency [7] | Potency [11]

O=C(Nc1ccc(Cl)cc1)Nc1ccc(Cl)c(C(F)(F)F)c1
active: Potency [4] 20.6 µM
inactive: Potency [2] | outcome [3]

O=C(O)[C@@H](O)[C@H](O)[C@H](O)[C@@H](O)C(=O)O
inactive: max response [1] 9.57% | Potency [2] | outcome [3] | Potency [4] | Potency [7] | Potency [11]

C[C@H]1NCc2cc(-c3ccc4c(=O)c(C(=O)O)cn(C5CC5)c4c3OC(F)F)ccc21
inactive: Potency [2] | outcome [3] | Potency [4] | Potency [7] | Potency [11]

CO[C@@H]1[C@@H](O[C@@H]2O[C@H](C)[C@@H](O[C@H]3C[C@@](C)(O)[C@@H](O)[C@H](C)O3)[C@H](N(C)C)[C@H]2O)[C@@H](CC=O)C[C@@H](C)[C@@H](O[C@@H]2CC[C@H](N(C)C)[C@@H](C)O2)/C=C/C=C/C[C@@H](C)OC(=O)C[C@H]1OC(C)=O
inactive: Potency [2] | outcome [3] | Potency [4] | Potency [7] | Potency [11]

OCCc1ccccc1
inactive: max response [1] 0.746% | Potency [2] | outcome [3] | Potency [4] | Potency [7] | Potency [11]

Brc1ccc([C@H]2CN3CCSC3=N2)cc1
inactive: max response [1] 13.2% | Potency [2] | outcome [3] | Potency [4] | Potency [5] | Potency [6] | Potency [7] | outcome [12] | outcome [8] | Potency [9] | outcome [10]
